Assay outcomes: PubChem BioAssay, The Scripps Research Institute Molecular Screening Center
PPARg SRC-3 ag: PPARgamma agonists recruiting SRC-3 coactivator, primary screen, biochemical | Peroxisome proliferator-activated receptor gamma (Homo sapiens), P37231 | activation, % at 8 µM | biochemical PPARgamma/SRC-3 coactivator recruitment assay | 200,000 tested, 0.26% active; in the data active = activation above about 23%
Target sequence (P37231 whole entry, looked up): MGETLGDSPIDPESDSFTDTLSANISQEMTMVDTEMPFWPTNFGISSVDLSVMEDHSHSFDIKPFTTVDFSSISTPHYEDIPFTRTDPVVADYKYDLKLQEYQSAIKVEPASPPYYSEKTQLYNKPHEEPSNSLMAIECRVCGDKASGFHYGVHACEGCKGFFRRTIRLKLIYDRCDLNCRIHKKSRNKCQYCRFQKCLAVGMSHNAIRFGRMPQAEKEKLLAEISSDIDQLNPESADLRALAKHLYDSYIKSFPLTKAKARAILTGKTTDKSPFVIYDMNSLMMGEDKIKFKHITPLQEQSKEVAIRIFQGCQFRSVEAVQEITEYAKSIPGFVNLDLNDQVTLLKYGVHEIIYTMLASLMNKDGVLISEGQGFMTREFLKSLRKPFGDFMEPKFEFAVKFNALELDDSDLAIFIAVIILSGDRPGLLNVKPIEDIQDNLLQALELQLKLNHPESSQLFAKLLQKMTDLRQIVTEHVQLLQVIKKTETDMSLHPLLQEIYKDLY
PPARg SRC-2 ag: agonists of PPARg-SRC-2 recruitment, primary screen, biochemical, HTS | activation, % at 8 µM | PPARgamma LBD-SRC-2 recruitment | AID 1032, 2008 | 200,000 tested, 0.34% active | Peroxisome proliferator-activated receptor gamma (Homo sapiens), P37231
SRC3 TRFRET art: TR-FRET detection interference compounds, artefact control for PPARgamma SRC-3 recruitment agonists, biochemical, TR-FRET ratio | AID 1048, 2008 | TR-FRET artefact counter-screen, PPARgamma/SRC-3 format; stronger effect = higher value | TR-FRET ratio at 8 µM | 99,000 tested, 0.39% active; in the data active = TR-FRET ratio above about 2000
SRC1 TRFRET art: TR-FRET detection interference compounds, primary screen, artefact control for PPARgamma SRC-1 recruitment agonists, biochemical, TR-FRET emission ratio; TR-FRET detection artefact counter-screen; stronger effect = higher value; TR-FRET ratio at 8 µM; 99,000 tested, 0.34% active; AID 1051, 2008; in the data active = TR-FRET ratio above about 2300
TR-FRET SRC-2 ct: TR-FRET signal artefacts, primary screen, artefact control for PPARgamma SRC-2 agonist project, biochemical; TR-FRET artefact counter-screen; stronger effect = higher value; TR-FRET ratio at 8 µM; AID 1049, 2008; 200,000 tested, 0.4% active; in the data active = TR-FRET ratio above about 2000
PPARg SRC-1 ag: PPARgamma agonists recruiting SRC-1 coactivator, primary screen, biochemical | PPARgamma-SRC-1 coactivator recruitment biochemical assay | Peroxisome proliferator-activated receptor gamma (Homo sapiens), P37231 | activation, % at 8 µM | 200,000 tested, 0.41% active; in the data active = activation above about 19%
PPARg SRC2 ag: agonists of PPARgamma SRC-2 coactivator recruitment, confirmation, biochemical, HTS | activation, % at 8 µM | AID 1297, 2008 | shares compounds with PPARg SRC-3 ag | biochemical SRC-2 recruitment by PPARgamma | 790 tested, 52% active
PPARg SRC1 ag: PPARgamma agonists recruiting SRC-1 coactivator, confirmation, biochemical; activation, % at 8 µM; PPARgamma–SRC-1 coactivator recruitment biochemical assay; shares compounds with PPARg SRC-3 ag; AID 1300, 2008; 790 tested, 43% active; in the data active = activation above about 20%
PPARg SRC3 conf: PPARgamma-driven SRC-3 coactivator recruitment agonists, confirmation, biochemical; shares compounds with PPARg SRC-3 ag; activation, % at 8 µM; biochemical PPARgamma-SRC-3 coactivator recruitment, agonist mode; 790 tested, 29% active; in the data active = activation above about 24%
Of the large screens only hits and unclear results are named; the others gave an inactive call (follow-up assays come after a bar, where shown). Most compounds without a hit are left out; they make up all but 0.9% or so of the library. Rule as the data show it, unless noted: active = activation above about 22%; inactive = the rest.

Cc1csc(N2CCCC2=O)n1	none
S=c1[nH]c(-c2ccc(Cl)cc2)cs1	PPARg SRC-2 ag 30, SRC3 TRFRET art 2141, SRC1 TRFRET art 2339, TR-FRET SRC-2 ct 1997, PPARg SRC-1 ag 27 | PPARg SRC2 ag 27 | PPARg SRC1 ag inactive | PPARg SRC3 conf inactive
S=c1[nH]nc(-c2cccc(Br)c2)o1	PPARg SRC-3 ag 150, PPARg SRC-2 ag 108, TR-FRET SRC-2 ct 4187, PPARg SRC-1 ag 94 (no result: SRC3 TRFRET art, SRC1 TRFRET art) | PPARg SRC2 ag 68 | PPARg SRC1 ag 48 | PPARg SRC3 conf 48
Cc1ccc2nc(SCC(=O)N3c4ccccc4CC3C)c(C)cc2c1 (configuration not stated)	none (no result: SRC3 TRFRET art, SRC1 TRFRET art)
O=C(O)Cc1ccc(C(=O)c2ccc(Cl)cc2Cl)s1	none
CC(=O)c1sc(NC(=O)C2COc3ccccc3O2)nc1C (configuration not stated)	PPARg SRC-3 ag 28, PPARg SRC-2 ag 27, TR-FRET SRC-2 ct 2016, PPARg SRC-1 ag 20 (no result: SRC3 TRFRET art, SRC1 TRFRET art) | PPARg SRC2 ag 24 | PPARg SRC1 ag inactive | PPARg SRC3 conf inactive
O=C(CN1CCN(Cc2ccccc2)CC1)N/N=C/c1c[nH]c2ccccc12	none
CS(=O)(=O)c1nc2c(cc1C#N)CCCC2	none
CC(C)COC(=O)CNc1n[nH]c(=S)[nH]c1=O	PPARg SRC-3 ag 86, PPARg SRC-2 ag 63, TR-FRET SRC-2 ct 2814, PPARg SRC-1 ag 52 (no result: SRC3 TRFRET art, SRC1 TRFRET art) | PPARg SRC2 ag 78 | PPARg SRC1 ag 58 | PPARg SRC3 conf 52
CC(=O)c1sc(Nc2ccccn2)nc1C	PPARg SRC-3 ag 74, PPARg SRC-2 ag 48, TR-FRET SRC-2 ct 2724, PPARg SRC-1 ag 53 (no result: SRC3 TRFRET art, SRC1 TRFRET art) | PPARg SRC2 ag 38 | PPARg SRC1 ag 25 | PPARg SRC3 conf 26
O=C1NC(c2ccccc2)C(C(=O)c2cccs2)=C1O (configuration not stated)	PPARg SRC-1 ag 20 (no result: SRC3 TRFRET art, SRC1 TRFRET art) | PPARg SRC2 ag inactive | PPARg SRC1 ag inactive | PPARg SRC3 conf inactive
O=C(NCCO[N+](=O)[O-])c1cccnc1	none
Clc1cccc(-c2ccc(C=Nc3ccc(N4CCOCC4)cc3)o2)c1	PPARg SRC-2 ag 26, TR-FRET SRC-2 ct 2011, PPARg SRC-1 ag 28 | PPARg SRC2 ag 35 | PPARg SRC1 ag 25 | PPARg SRC3 conf inactive
O=C(Nc1nc2c(s1)COc1ccccc1-2)c1cccs1	PPARg SRC-2 ag 27, TR-FRET SRC-2 ct 2118 (no result: SRC3 TRFRET art, SRC1 TRFRET art) | PPARg SRC2 ag 41 | PPARg SRC1 ag 32 | PPARg SRC3 conf 28
COc1ccc(-c2nc(-c3cccs3)c(-c3cccs3)[nH]2)cc1O	PPARg SRC-3 ag 90.3, PPARg SRC-2 ag 89.5, TR-FRET SRC-2 ct 3397, PPARg SRC-1 ag 63.0 (no result: SRC3 TRFRET art, SRC1 TRFRET art) | PPARg SRC2 ag 55.8 | PPARg SRC1 ag 43.6 | PPARg SRC3 conf 39.9
CCOC(=O)Cc1csc(NC(=O)c2sc3nc4c(C)cc(C)cc4cc3c2N)n1	PPARg SRC-3 ag 27 (no result: SRC3 TRFRET art, SRC1 TRFRET art) | PPARg SRC2 ag inactive | PPARg SRC1 ag inactive | PPARg SRC3 conf inactive
COc1ccc(-c2csc(NNC3=NCCCCC3)n2)cc1	none
CC(O)CC(C(=O)NNc1ccccc1)C(=O)NNc1ccccc1 (configuration not stated)	none
CCOc1ccc(-c2nn(-c3ccccc3)cc2/C=C2\SC(=S)N(C3CCS(=O)(=O)C3)C2=O)cc1 (configuration not stated)	none (no result: SRC3 TRFRET art, SRC1 TRFRET art)
CCn1c(=O)cc(SCC(=O)Nc2ccc3c(c2)OCO3)c2ccccc21	PPARg SRC-3 ag 32, PPARg SRC-2 ag 47, TR-FRET SRC-2 ct 2330, PPARg SRC-1 ag 24 (no result: SRC3 TRFRET art, SRC1 TRFRET art) | PPARg SRC2 ag 44 | PPARg SRC1 ag 32 | PPARg SRC3 conf 29
O=S(=O)(c1ccccc1)N1CCN(c2nc(-c3cccs3)nc3ccccc23)CC1	none
CCn1c(=O)cc(SCC(=O)Nc2cccnc2)c2ccccc21	PPARg SRC-3 ag 27, PPARg SRC-2 ag 45, TR-FRET SRC-2 ct 2082, PPARg SRC-1 ag 19 (no result: SRC3 TRFRET art, SRC1 TRFRET art) | PPARg SRC2 ag 31 | PPARg SRC1 ag 20 | PPARg SRC3 conf inactive
NS(=O)(=O)c1ccc(-c2ccc(/C=C3\C(=O)Nc4cc(Cl)ccc43)o2)cc1	PPARg SRC-1 ag 27 | PPARg SRC2 ag 31 | PPARg SRC1 ag inactive | PPARg SRC3 conf inactive
O=C(Nc1nc(-c2cccs2)c(C(=O)C(F)(F)F)s1)c1ccco1	PPARg SRC-3 ag 37, PPARg SRC-2 ag 61, SRC3 TRFRET art 3363, SRC1 TRFRET art 3540, TR-FRET SRC-2 ct 3022, PPARg SRC-1 ag 41 | PPARg SRC2 ag 37 | PPARg SRC1 ag 22 | PPARg SRC3 conf 25
C=CCn1c(NC(C)c2cc(Cl)ccc2O)nc2ccccc21 (configuration not stated)	PPARg SRC-3 ag 28, PPARg SRC-2 ag 27, PPARg SRC-1 ag 41 (no result: SRC3 TRFRET art, SRC1 TRFRET art) | PPARg SRC2 ag inactive | PPARg SRC1 ag 32 | PPARg SRC3 conf 31
N#Cc1c(-c2cccnc2)c2c([nH]c1=S)CCCC2	none (no result: SRC3 TRFRET art, SRC1 TRFRET art)
O=C(Nc1ccc(S(=O)(=O)Nc2ncccn2)cc1)c1ccc(Br)s1	PPARg SRC-3 ag 37, PPARg SRC-2 ag 22, TR-FRET SRC-2 ct 2098 (no result: SRC3 TRFRET art, SRC1 TRFRET art) | PPARg SRC2 ag 23 | PPARg SRC1 ag inactive | PPARg SRC3 conf inactive
CCn1c(SCC(=O)Nc2cc(C)on2)nnc1-c1ccc(OC)cc1	none
Cc1cccc(OCC(=O)Nc2ccc(C(=O)c3ccc(C(=O)O)cc3)cc2)c1	none
O=C(O[C@@H]1OC2COC(=O)c3cc(O)c(O)c(O)c3-c3c(cc(O)c(O)c3O)C(=O)O[C@@H]([C@H]1O)[C@@H]2O)c1cc(O)c(O)c(O)c1	PPARg SRC-2 ag 24 | PPARg SRC2 ag inactive | PPARg SRC1 ag inactive | PPARg SRC3 conf inactive
O=C(N/N=C/C=C/c1ccco1)/C(=C/c1ccccc1)NC(=O)c1ccccc1	none
Cc1cccc(-n2c(CCc3ccccc3)nnc2SCC(=O)c2ccccc2)c1	none
CCC(C)c1ccccc1OCCn1ccnc1 (configuration not stated)	none
